Results on 40 sequences are retold here after the OligoGym collection.
Further: reference of the scale not given here.

The target of the first test is FRMD4B. Kind of test: pooled miR-30 sensor sort-seq; sequence = guide strand. The conditions noted are these: shRNA.
TAGAAGTTTGGGCTGAACCAGC: the sensor-assay potency score (higher = more potent) is -0.701.
Sequence TTGAAACTGAAATCCTTCGTGG returned a sensor-assay potency score (higher = more potent) of 0.853.
Sequence TTTGCTTTGCTTCCGGTCCAAG came in with a sensor-assay potency score (higher = more potent) of -1.02.
On the same count and under the same terms, next, TTGAAGTAGAAACATTCTGTTT: -1.02.
Same read-out and setting: next, TATTAGAAAATTACTCTCCAGT: 0.00309.

The target in a further test is FRRS1. The test is described as above. The conditions noted are these: shRNA.
For TAAATTGCCAACACTGCCTTTT, the sensor-assay potency score (higher = more potent) was -0.275.
The same measure, in the same setting: next, TTATTCTAGCAGCTGTTCCCAT: -0.391; AAGAACACTGCATAACACCGTC: -0.249; TAACTTCAATCTGATCTCCTGG: 0.0664.
TAACAGTAGTCATCCATGCCAC gave a sensor-assay potency score (higher = more potent) of -0.274.
The sequence TGACAAAGTAACTTCAATCTGA returned a sensor-assay potency score (higher = more potent) of 0.192.
The same measure, in the same setting: in the case of TTTTATACTTCTCAACAACTGT it was -0.421.
TAAGGCACCATGAACCTTCAGA had a sensor-assay potency score (higher = more potent) of -0.182.
ATAAGCATCATCATCACCCATC registered a sensor-assay potency score (higher = more potent) of -0.528.
Consider TATGCTAACAGTAGTCATCCAT, for which the sensor-assay potency score (higher = more potent) came out at 0.0935.
Still for that read-out and setting: next, TTCTTCTGAAAGAACACTGCAT: 0.427; TTCAACTCCAGAACAACCTCAG: 0.767.

Another test concerns the target FTL. Described as above. The conditions noted are these: shRNA.
Take TTTTTCTCCAGGGCCATGGCAG: the sensor-assay potency score (higher = more potent) was -1.05.
Turning to TCCAGAGCCACATCATCGCGGT, the sensor-assay potency score (higher = more potent) is -0.991.
The sequence TTCAGGAGACGCTCGTAGCCCT registered a sensor-assay potency score (higher = more potent) of -0.927.
TTCCAGAGCCACATCATCGCGG displayed a sensor-assay potency score (higher = more potent) of -0.592.
TGATAAGCTTCACTTCCTCATC: the sensor-assay potency score (higher = more potent) was -1.37.
Still for that read-out and setting: in the case of TTTTACCCCACTCATCTTCAGC it was -1.2.
TTGATAAGCTTCACTTCCTCAT registered a sensor-assay potency score (higher = more potent) of -0.312.
Sequence TTCACTTCCTCATCTAGGAAGT displayed a sensor-assay potency score (higher = more potent) of -0.832.
The sequence TAGGAAGTGAGTCTCCAGGAAG yielded a sensor-assay potency score (higher = more potent) of -1.72.
On the same count and under the same terms, in the case of TCTTGATAAGCTTCACTTCCTC it was -0.871.
With ATGAAGATCCAAAAGGGCCTGG, the sensor-assay potency score (higher = more potent) is -0.154.
For the sequence TTGACCAGGCTGTTGACGGCTG, the sensor-assay potency score (higher = more potent) is -0.48.
As for TTGCATCTTCAGGAGACGCTCG, the sensor-assay potency score (higher = more potent) is -0.127.
TTCGAAGAGATACTCGCCCAGC displayed a sensor-assay potency score (higher = more potent) of -0.73.
Consider TACCCCACTCATCTTCAGCTGG, for which the sensor-assay potency score (higher = more potent) was -0.815.
Same read-out and setting: in the case of TTGATGTCCTGGAAGAGAGCGC it was -0.331.
Turning to TTTCGAAGAGATACTCGCCCAG, the sensor-assay potency score (higher = more potent) was -0.301.
As to TCTAGGAAGTGAGTCTCCAGGA, the sensor-assay potency score (higher = more potent) is -0.902.
Sequence TTCAGCTGGCTTCTTGATGTCC showed a sensor-assay potency score (higher = more potent) of -0.855.
Take ATCTAGGAAGTGAGTCTCCAGG: the sensor-assay potency score (higher = more potent) is -1.73.
In turn, TCGCGGTCGAAATAGAAGCCCA yielded a sensor-assay potency score (higher = more potent) of -1.25.
As to TAAGCTTCACTTCCTCATCTAG, the sensor-assay potency score (higher = more potent) is -0.516.
The sequence TTTGCATCTTCAGGAGACGCTC returned a sensor-assay potency score (higher = more potent) of -0.792.
